Test results as given in PubChem BioAssay (NCATS).
Records with an inconclusive call do not appear. Activity calls are given as the source filed them. Calls come from the whole dose curve; as a rule, active = well fitted inhibition curve with a large enough effect; inconclusive = small, poorly fitted or top-dose-only effect, or effect the other way; inactive = flat fitted curve, though single readings scatter.

What follows are compounds tested against ATP-dependent 6-phosphofructokinase (Trypanosoma brucei brucei) (UniProt O15648) (assay: qHTS Assay to Find Inhibitors of T. brucei phosphofructokinase: hit validation (AID 492961;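 note: luminescence reports ADP formed as PFK phosphorylates fructose-6-phosphate with ATP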)). Conditions: T. brucei PFK, ADP-Glo luminescence; series mostly up to 51.4 µM.
Chain of ATP-dependent 6-phosphofructokinase (Trypanosoma brucei brucei) (O15648 whole entry, looked up): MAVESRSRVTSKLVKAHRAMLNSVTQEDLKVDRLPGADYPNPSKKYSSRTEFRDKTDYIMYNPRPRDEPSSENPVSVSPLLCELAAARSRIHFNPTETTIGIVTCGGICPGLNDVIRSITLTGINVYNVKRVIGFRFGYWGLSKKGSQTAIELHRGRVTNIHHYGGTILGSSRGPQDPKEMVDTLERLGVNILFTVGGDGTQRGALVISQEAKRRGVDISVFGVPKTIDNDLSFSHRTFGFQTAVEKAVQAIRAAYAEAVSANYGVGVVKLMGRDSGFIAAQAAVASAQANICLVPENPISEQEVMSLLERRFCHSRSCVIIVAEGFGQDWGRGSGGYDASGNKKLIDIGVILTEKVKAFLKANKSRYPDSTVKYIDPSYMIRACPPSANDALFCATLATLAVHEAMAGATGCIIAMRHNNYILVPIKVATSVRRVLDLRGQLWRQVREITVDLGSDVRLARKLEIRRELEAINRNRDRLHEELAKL
Procedure, shortened: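 Percent activity derived from corrected luminescence, normalized between 0x and 1x enzyme controls, then fitted to concentration-response curves. Conditions: 1.25 nM PFK, 0.1 mM ATP, 0.5 mM F6P, 45 min RT.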
With CN(C)CCc1ccc(O)cc1 the outcome was “inactive”.
With CN1CCN(C(=O)O[C@H]2c3nccnc3C(=O)N2c2ccc(Cl)cn2)CC1 the outcome was “inactive”.
With Oc1ccccc1-c1ccccc1 the outcome was “inactive”.
CC(=O)Nc1cc([As](=O)(O)O)ccc1O was tested, and the outcome was “inactive”.
CC1OC(C)OC(C)O1 (stereo not given) was tested, and the outcome was “inactive”.
